As a reminder, the AC50 is the midpoint of the concentration-response curve, whichever way the signal moves.

SMILES strings stand for the structures. Results filed as inconclusive are left out. Calls of active or inactive are those of the source. The calls were made as follows, unless noted: active = hit-call score of the fitted dose curve at least 0.9, where 1 is the maximum; inconclusive = response in the unintended direction; inactive = score below 0.9.

Experiment [1] in a line: BSK_3C_VCAM1: BioMAP Diversity Plus: 3C Assay for Vascular cell adhesion molecule 1 (VCAM1) Biomarker Activity (AID 2282999; active = hit-call score of the fitted dose curve at least 0.9, where 1 is the maximum; inactive = score below 0.9). Conditions: BioMAP 3C HUVEC, VCAM1 ELISA, cytokine-stimulated; actives raise or lower the signal. In outline:
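Human umbilical vein endothelial cells were dosed with compound for 24 h, after which cell-surface VCAM-1 was quantified by ELISA. Bidirectional curve fitting used DMSO as negative control and activity baseline.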
A general note: ELISA stands for enzyme-linked immunosorbent assay.

A short description of experiment [2]: BSK_4H_Eotaxin3: BioMAP Diversity Plus: 4H Assay for Eotaxin 3 Biomarker Activity (AID 2283000; active = hit-call score of the fitted dose curve at least 0.9, where 1 is the maximum; inactive = score below 0.9;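 as to outcome: CCL26 protein level quantified by ELISA in parallel with SRB cytotoxicity check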). The note with it: primary human endothelial cells (HUVEC); actives raise or lower the signal. In outline: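 Endothelial primary cells (human umbilical vein) exposed to compound for 24 h. ELISA detection of Eotaxin-3.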
Experiment [3] concerns the target human Peroxisome Proliferator-activated Receptor delta (PPARd), PPARD (gene 5467) (UniProt Q03181). Description: ATG_PPARd_TRANS: Attagene TRANS-FACTORIAL HepG2 Assay for human Peroxisome Proliferator-activated Receptor delta (PPARd) (AID 2283002). In outline: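 Multiplexed trans-activation format: HepG2 liver cells expressing exogenous NR-Gal4 chimeras and GAL4-UAS reporters were exposed for 24 h. Reporter mRNA was detected by RT-PCR with capillary electrophoresis fluorescence; activity fitted as gain of signal relative to DMSO.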

Read-out in experiment [4]: Intercellular Adhesion Molecule 1 (ICAM1), ICAM1 (gene 3383)
Description: BSK_3C_ICAM1: BioMAP Diversity Plus: 3C Assay for Intercellular Adhesion Molecule 1 (ICAM1) Biomarker Activity (AID 2283003; active = hit-call score of the fitted dose curve at least 0.9, where 1 is the maximum; inactive = score below 0.9). The note with it: primary human endothelial cells (HUVEC); actives raise or lower the signal. In outline:
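ICAM-1 levels measured by ELISA after HUVEC cultures in the 3C system had been dosed for 24 h. Gain or loss of signal relative to DMSO was fitted in both directions.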

Experiment [5] in a line: BSK_3C_Proliferation: Cell Proliferation Assessment in the BioMAP Diversity Plus: 3C Assay (AID 2283006; active = hit-call score of the fitted dose curve at least 0.9, where 1 is the maximum; inactive = score below 0.9;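 as to AC50: potency may reflect either rise or fall in cell number versus DMSO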). Conditions: primary human endothelial cells (HUVEC). In outline: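 Read-out is total protein by SRB absorbance at 560 nm, taken as a proxy for relative cell number. Primary human umbilical vein endothelium cultured below confluence was dosed for 48 h, TCA-fixed and SRB-stained; curves were fitted bidirectionally versus DMSO.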

Experiment [6] has as its target Peroxisome proliferator-activated receptor gamma (Homo sapiens) (UniProt P37231). Description: ATG_PPARg_TRANS: Attagene TRANS-FACTORIAL HepG2 Assay for human Peroxisome Proliferator-activated Receptor-gamma (PPARg) (AID 2283007). In outline: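 Human hepatoma HepG2, transient MRTU transfection, 24 h treatment. mRNA reporter signal by RT-PCR plus capillary electrophoresis, fluorescence detection; fitted for increase over DMSO negative control.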

In experiment [7] the target is Nuclear receptor subfamily 1 group I member 2 (Homo sapiens) (UniProt O75469). As to the kind of experiment: ATG_PXR_TRANS: Attagene TRANS-FACTORIAL HepG2 Assay for human Pregnane X Receptor (PXR) (AID 2283008). In outline:
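Measures mRNA induction of a GAL4-UAS-driven reporter in human HepG2 cells transiently expressing PXR fused to Gal4, following 24 h treatment. DMSO served as negative control and baseline.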

The target of experiment [8] is human RAR-related Orphan Receptor gamma (RORg), RORC (gene 6097) (UniProt P51449). Description: ATG_RORg_TRANS: Attagene TRANS-FACTORIAL HepG2 Assay for human RAR-related Orphan Receptor gamma (RORg) (AID 2283011). In outline: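 Activity is scored as increase in GAL4-UAS reporter mRNA over DMSO, detected by fluorescent RT-PCR and capillary electrophoresis in HepG2 cells transiently expressing a RORg-Gal4 chimera, 24 h after dosing.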

For experiment [9], the target named is human Retinoid X Receptor beta (RXRb), RXRB (gene 6257) (UniProt P28702). Description: ATG_RXRb_TRANS: Attagene TRANS-FACTORIAL HepG2 Assay for human Retinoid X Receptor beta (RXRb) (AID 2283013). The procedure, abridged: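 Transfect HepG2 with GAL4-UAS multi-reporter constructs (chimeric NR-Gal4, TRANS format); dose compound 24 h; isolate RNA, RT-PCR, FAM primer extension, HpaI digest; quantify by capillary electrophoresis; positive direction vs DMSO.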

Read-out in experiment [10]: E-selectin (Homo sapiens) (UniProt P16581)
Description: BSK_3C_Eselectin: BioMAP Diversity Plus: 3C Assay for Eselectin Biomarker Activity (AID 2283015; active = hit-call score of the fitted dose curve at least 0.9, where 1 is the maximum; inactive = score below 0.9;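 as to outcome: cell surface E-selectin protein quantified by ELISA 24 h after dosing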). The note with it: primary human endothelial cells (HUVEC); actives raise or lower the signal. The procedure, abridged:
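Human vascular endothelium from umbilical vein is exposed to test chemicals for 24 h. E-selectin levels are read by ELISA and compared with DMSO controls.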

Read-out in experiment [11]: Interleukin-1 alpha (IL1a), IL1A (gene 3552)
As to the kind of experiment: BSK_BE3C_IL1a: BioMAP Diversity Plus: BE3C Assay for Interleukin-1 alpha (IL1a) Biomarker Activity (AID 2283016; active = hit-call score of the fitted dose curve at least 0.9, where 1 is the maximum; inactive = score below 0.9). The note with it: primary human bronchial epithelial cells; actives raise or lower the signal. In outline:
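BE3C primary human bronchial epithelium; cpd 24 h; IL-1a by ELISA; bidirectional fit vs DMSO; parallel SRB (0.1% SRB, 10% TCA fix, 560 nm) for cytotoxicity.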

Read-out in experiment [12]: Monocyte Chemoattractant Protein-1 (MCP1), CCL2 (gene 6347)
As to the kind of experiment: BSK_3C_MCP1: BioMAP Diversity Plus: 3C Assay for Monocyte Chemoattractant Protein-1 (MCP1) Biomarker Activity (AID 2283017; active = hit-call score of the fitted dose curve at least 0.9, where 1 is the maximum; inactive = score below 0.9). Conditions: primary human endothelial cells (HUVEC); actives raise or lower the signal. In outline: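 Endothelial cells from human umbilical vein are dosed with chemical, cultured 24 h, then assayed for MCP-1 by ELISA; both increases and decreases are modelled against DMSO controls.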

Read-out in experiment [13]: Monocyte Chemoattractant Protein-1 (MCP1), CCL2 (gene 6347)
As to the kind of experiment: BSK_4H_MCP1: BioMAP Diversity Plus: 4H Assay for Monocyte Chemoattractant Protein-1 (MCP1) Biomarker Activity (AID 2283018; active = hit-call score of the fitted dose curve at least 0.9, where 1 is the maximum; inactive = score below 0.9). Conditions: primary human endothelial cells (HUVEC); actives raise or lower the signal. In outline: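 ELISA read-out of MCP-1 from human vascular endothelial primary cells taken at 24 hours after compound exposure. Activity was fitted in both directions relative to DMSO, which served as negative control.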

Read-out in experiment [14]: Human Leukocyte Antigen - DR isotype (HLADR), HLA-DRA (gene 3122)
Description: BSK_3C_HLADR: BioMAP Diversity Plus: 3C Assay for Human Leukocyte Antigen - DR isotype (HLADR) Biomarker Activity (AID 2283019; active = hit-call score of the fitted dose curve at least 0.9, where 1 is the maximum; inactive = score below 0.9;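 as to outcome: ELISA of cell-surface HLA-DR on HUVEC 24 h after dosing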). Conditions: primary human endothelial cells (HUVEC); actives raise or lower the signal. The procedure, abridged: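 Endothelial cells from human umbilical vein are treated with test chemical; after 24 h, HLA-DR levels are measured by ELISA. Data are fitted in both directions using DMSO as the baseline.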

The target in experiment [15] is human Retinoic Acid Receptor beta (RARb), RARB (gene 5915) (UniProt P10826). As to the kind of experiment: ATG_RARb_TRANS: Attagene TRANS-FACTORIAL HepG2 Assay for human Retinoic Acid Receptor beta (AID 2283004). In outline: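 HepG2, transient MRTU transfection, NR–Gal4 chimera, 24 h treatment; RT-PCR plus CE fluorescence detection of reporter mRNA; gain of signal vs DMSO.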

For experiment [16], the target named is Retinoic acid receptor alpha (Homo sapiens) (UniProt P10276). As to the kind of experiment: ATG_RARa_TRANS: Attagene TRANS-FACTORIAL HepG2 Assay for human Retinoic Acid Receptor alpha (RARa) (AID 2283005).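 As to AC50: potency for increased reporter signal meaning RARa activation over DMSO.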 The procedure, abridged:
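HepG2 cells transiently transfected with multiple reporter units expressing chimeric RARα-GAL4 fusion, with GAL4-UAS-driven reporters. After 24 h compound exposure, reporter mRNA induction quantified by RT-PCR and capillary electrophoresis with fluorescent labeling; gain-of-signal fitted relative to DMSO control.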

Experiment [17] deals with human Retinoic Acid Receptor gamma (RARg), RARG (gene 5916) (UniProt P13631). As to the kind of experiment: ATG_RARg_TRANS: Attagene TRANS-FACTORIAL HepG2 Assay for human Retinoic Acid Receptor gamma (RARg) (AID 2283009). In outline:
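Transient transfection of HepG2 with multi-reporter constructs, then 24 h chemical treatment. Total RNA isolated, reverse-transcribed, PCR-amplified, fluorescently labelled and resolved by capillary electrophoresis; activity scored as mRNA induction versus DMSO.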

Experiment [18] deals with Retinoic acid receptor RXR-alpha (Homo sapiens) (UniProt P19793). Description: ATG_RXRa_TRANS: Attagene TRANS-FACTORIAL HepG2 Assay for human Retinoid X Receptor alpha (RXRa) (AID 2283012). In outline:
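Transient transfection of human HepG2 with multiple GAL4-UAS reporter constructs; 24 h compound exposure; total RNA isolated, reverse-transcribed, PCR-amplified, 6-FAM labelled, HpaI-cut, resolved by capillary electrophoresis. Positive-direction fit versus DMSO.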

Experiment [19] has as its target human Thyroid Receptor alpha (THRa1), THRA (gene 7067) (UniProt P10827). Description: ATG_THRa1_TRANS: Attagene TRANS-FACTORIAL HepG2 Assay for human Thyroid Receptor alpha (THRa1) (AID 2283014). The procedure, abridged:
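First, HepG2 cells receive multiple GAL4-UAS reporter units and the chimeric receptor. They are then dosed for 24 h, after which RNA is reverse-transcribed, amplified, labelled, HpaI-cut and sized by capillary electrophoresis; gain relative to DMSO is scored.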

Chain of human Retinoic Acid Receptor gamma (RARg), RARG (gene 5916) (P13631 whole entry, looked up): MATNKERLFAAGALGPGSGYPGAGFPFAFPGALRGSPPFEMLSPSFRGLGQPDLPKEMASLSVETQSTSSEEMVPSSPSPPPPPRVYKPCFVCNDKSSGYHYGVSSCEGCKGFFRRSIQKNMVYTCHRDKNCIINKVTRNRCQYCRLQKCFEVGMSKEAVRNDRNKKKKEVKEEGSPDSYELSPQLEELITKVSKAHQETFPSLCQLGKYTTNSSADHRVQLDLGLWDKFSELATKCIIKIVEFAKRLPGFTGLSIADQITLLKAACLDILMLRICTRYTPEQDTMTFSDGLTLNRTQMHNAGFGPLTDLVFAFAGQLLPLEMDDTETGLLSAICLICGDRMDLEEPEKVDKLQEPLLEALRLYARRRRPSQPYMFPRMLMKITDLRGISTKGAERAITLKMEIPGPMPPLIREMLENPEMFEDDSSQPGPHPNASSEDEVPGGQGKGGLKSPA
Chain of human RAR-related Orphan Receptor gamma (RORg), RORC (gene 6097) (P51449 whole entry, looked up, the tested form may be a part): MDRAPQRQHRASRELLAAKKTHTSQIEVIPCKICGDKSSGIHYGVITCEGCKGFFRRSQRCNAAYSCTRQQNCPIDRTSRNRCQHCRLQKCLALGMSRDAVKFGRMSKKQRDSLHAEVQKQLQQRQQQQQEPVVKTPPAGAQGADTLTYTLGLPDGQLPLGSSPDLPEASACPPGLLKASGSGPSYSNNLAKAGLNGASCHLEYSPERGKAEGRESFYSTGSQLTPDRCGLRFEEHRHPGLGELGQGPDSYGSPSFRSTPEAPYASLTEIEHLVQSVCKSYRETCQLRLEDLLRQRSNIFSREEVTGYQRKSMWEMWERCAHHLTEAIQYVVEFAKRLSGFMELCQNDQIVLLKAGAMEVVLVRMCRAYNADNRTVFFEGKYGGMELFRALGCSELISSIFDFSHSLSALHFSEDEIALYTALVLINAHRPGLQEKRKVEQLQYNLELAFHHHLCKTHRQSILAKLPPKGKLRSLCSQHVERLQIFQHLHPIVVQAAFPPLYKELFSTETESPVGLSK
Chain of human Peroxisome Proliferator-activated Receptor delta (PPARd), PPARD (gene 5467) (Q03181 whole entry, looked up, the tested form may be a part): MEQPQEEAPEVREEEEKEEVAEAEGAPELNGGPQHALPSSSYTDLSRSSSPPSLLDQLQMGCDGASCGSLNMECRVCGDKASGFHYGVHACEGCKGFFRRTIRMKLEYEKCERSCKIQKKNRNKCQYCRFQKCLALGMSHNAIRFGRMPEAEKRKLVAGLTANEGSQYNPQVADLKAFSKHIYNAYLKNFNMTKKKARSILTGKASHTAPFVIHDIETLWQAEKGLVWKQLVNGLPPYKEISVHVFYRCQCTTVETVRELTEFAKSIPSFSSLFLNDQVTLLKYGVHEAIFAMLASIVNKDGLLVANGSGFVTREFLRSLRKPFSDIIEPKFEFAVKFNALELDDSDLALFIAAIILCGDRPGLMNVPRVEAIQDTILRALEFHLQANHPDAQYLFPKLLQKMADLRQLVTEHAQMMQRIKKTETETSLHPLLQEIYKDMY
Chain of human Thyroid Receptor alpha (THRa1), THRA (gene 7067) (P10827 whole entry, looked up, the tested form may be a part): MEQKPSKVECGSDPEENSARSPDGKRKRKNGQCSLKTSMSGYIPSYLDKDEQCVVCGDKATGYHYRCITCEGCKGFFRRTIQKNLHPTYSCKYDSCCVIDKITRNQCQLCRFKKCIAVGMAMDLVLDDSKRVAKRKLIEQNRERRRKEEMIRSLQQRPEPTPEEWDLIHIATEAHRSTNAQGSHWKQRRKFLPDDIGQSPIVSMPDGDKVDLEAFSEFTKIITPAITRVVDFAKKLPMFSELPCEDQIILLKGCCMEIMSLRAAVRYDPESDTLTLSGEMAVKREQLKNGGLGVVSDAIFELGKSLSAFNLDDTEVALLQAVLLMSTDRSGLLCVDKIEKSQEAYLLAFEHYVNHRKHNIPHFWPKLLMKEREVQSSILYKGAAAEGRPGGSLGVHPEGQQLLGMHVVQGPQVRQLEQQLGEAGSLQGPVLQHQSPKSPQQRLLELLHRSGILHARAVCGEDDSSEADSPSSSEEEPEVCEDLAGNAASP
Chain of human Retinoic Acid Receptor beta (RARb), RARB (gene 5915) (P10826 whole entry, looked up, the tested form may be a part): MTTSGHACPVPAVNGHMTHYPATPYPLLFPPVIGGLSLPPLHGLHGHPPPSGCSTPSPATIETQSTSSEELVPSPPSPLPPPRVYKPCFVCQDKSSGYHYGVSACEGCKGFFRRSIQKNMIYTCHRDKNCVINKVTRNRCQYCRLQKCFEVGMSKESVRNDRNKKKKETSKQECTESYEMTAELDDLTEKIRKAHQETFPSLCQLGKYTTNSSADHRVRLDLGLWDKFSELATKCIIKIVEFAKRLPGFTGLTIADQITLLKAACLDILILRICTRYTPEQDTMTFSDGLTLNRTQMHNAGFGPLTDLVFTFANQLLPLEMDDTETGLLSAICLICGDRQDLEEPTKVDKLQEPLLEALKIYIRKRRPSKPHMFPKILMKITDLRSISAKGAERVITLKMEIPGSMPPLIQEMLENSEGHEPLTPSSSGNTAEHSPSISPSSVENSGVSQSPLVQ
Chain of human Retinoid X Receptor beta (RXRb), RXRB (gene 6257) (P28702 whole entry, looked up, the tested form may be a part): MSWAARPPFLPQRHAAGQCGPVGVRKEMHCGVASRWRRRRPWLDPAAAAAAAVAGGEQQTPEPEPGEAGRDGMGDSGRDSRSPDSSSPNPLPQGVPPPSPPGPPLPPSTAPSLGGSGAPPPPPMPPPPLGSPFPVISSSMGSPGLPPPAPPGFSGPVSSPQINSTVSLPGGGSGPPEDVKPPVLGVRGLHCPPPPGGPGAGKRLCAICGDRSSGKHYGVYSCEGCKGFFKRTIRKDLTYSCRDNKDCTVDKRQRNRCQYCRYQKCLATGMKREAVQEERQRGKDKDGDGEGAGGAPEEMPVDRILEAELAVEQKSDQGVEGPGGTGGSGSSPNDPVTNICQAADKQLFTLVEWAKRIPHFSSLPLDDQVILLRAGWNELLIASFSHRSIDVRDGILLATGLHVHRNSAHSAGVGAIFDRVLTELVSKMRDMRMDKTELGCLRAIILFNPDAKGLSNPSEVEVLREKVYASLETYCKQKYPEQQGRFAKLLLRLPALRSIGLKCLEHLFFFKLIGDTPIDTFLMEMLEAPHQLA
Chain of E-selectin (Homo sapiens) (P16581 whole entry, looked up): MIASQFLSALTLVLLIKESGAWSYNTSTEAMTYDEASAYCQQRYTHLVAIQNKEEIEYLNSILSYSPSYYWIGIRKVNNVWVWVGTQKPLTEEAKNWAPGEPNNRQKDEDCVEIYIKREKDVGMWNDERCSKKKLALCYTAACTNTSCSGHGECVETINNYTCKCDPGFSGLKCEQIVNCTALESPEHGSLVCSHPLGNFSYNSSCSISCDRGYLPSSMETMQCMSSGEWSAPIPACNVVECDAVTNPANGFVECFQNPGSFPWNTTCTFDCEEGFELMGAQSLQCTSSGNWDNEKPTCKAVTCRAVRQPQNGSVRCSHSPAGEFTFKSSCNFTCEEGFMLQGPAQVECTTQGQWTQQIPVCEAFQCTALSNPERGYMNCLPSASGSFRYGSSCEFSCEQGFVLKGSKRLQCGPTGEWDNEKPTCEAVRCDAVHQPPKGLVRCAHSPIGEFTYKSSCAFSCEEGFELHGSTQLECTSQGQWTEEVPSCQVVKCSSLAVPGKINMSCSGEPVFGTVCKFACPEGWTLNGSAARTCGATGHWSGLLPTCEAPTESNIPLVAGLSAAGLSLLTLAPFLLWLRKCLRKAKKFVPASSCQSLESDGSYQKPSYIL
Chain of Nuclear receptor subfamily 1 group I member 2 (Homo sapiens) (O75469 whole entry, looked up, the tested form may be a part): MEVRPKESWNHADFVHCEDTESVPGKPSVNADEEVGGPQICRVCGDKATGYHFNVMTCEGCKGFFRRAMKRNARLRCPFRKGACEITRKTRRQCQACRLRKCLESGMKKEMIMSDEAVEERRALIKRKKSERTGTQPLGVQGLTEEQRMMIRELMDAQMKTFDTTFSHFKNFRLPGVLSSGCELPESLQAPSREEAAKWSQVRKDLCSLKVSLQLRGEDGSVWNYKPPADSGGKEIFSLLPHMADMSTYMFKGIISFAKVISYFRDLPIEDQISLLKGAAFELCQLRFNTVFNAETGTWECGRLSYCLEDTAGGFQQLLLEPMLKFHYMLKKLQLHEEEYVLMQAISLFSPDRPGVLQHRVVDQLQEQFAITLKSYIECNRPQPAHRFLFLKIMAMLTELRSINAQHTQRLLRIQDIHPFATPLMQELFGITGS
Chain of Peroxisome proliferator-activated receptor gamma (Homo sapiens) (P37231 whole entry, looked up): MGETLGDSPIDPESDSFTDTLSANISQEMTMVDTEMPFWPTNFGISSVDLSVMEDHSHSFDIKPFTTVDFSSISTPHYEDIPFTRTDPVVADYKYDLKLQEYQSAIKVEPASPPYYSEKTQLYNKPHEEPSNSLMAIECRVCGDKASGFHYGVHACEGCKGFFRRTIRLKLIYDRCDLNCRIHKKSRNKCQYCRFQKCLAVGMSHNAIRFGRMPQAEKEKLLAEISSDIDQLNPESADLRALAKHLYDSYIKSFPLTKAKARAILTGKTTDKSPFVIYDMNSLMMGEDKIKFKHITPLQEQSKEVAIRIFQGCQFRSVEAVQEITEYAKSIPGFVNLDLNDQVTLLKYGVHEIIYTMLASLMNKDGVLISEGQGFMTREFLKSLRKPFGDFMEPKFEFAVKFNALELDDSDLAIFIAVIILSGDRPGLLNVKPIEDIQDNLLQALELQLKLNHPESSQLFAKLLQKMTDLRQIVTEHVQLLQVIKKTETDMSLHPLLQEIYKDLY
Chain of Retinoic acid receptor alpha (Homo sapiens) (P10276 whole entry, looked up, the tested form may be a part): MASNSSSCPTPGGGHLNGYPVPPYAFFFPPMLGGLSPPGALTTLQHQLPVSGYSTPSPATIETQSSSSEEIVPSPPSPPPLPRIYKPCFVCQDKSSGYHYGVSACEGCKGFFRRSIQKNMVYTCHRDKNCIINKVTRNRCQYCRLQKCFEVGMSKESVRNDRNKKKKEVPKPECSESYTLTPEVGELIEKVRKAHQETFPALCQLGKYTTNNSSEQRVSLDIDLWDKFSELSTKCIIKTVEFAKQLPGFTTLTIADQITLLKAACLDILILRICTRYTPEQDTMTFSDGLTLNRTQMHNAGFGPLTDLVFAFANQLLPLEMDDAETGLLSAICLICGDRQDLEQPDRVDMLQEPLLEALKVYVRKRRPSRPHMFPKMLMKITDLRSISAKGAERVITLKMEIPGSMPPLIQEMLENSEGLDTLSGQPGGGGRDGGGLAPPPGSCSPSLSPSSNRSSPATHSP

In the case of `CCOP(=S)(OCC)Oc1ccc([N+](=O)[O-])cc1`, the result in experiment [1], in [2], in [3], in experiment [4], in [5] and in experiment [8] was inactive. The call in experiment [9], in experiment [10], in experiment [11], in experiment [12] and in experiment [14] was inactive. Further, the AC50 in experiment [6] is 28.8 µM (active); in [7], 19.9 µM (active); in experiment [13] it was 25.2 µM (active).

Regarding `CON=C(C(=O)OC)c1ccccc1CON=C(C)c1cccc(C(F)(F)F)c1`, the result in [1], in [3], in [15], in experiment [16], in experiment [7] and in experiment [17] was inactive. Moreover, the call in experiment [18], in experiment [9], in experiment [19] and in experiment [11] was inactive. The AC50 in experiment [2] was 2.78 µM (active); in experiment [5], 1.58 µM (active); in experiment [6], 50 µM (active); in [10], 2.35 µM (active); in experiment [12], 3.3 µM (active); in experiment [13], 2.81 µM (active). Also, in experiment [14], the half-maximal activity concentration (AC50) was 2.82 µM (active).

`CCOP(=S)(OCC)Oc1ccc2c(C)c(Cl)c(=O)oc2c1`: the outcome in experiment [1], in [2], in [3], in experiment [15], in [6] and in experiment [17] was inactive. Also, the outcome in experiment [8], in experiment [18], in experiment [19], in experiment [10], in experiment [11] and in [12] was inactive. Further, the outcome in experiment [13] and in experiment [14] was inactive. The AC50 was 2.3 µM (active) in experiment [16], 9.56 µM (active) in [5] and 3.94 µM (active) in [7].

Take `COP(=O)(OC)C(O)C(Cl)(Cl)Cl` (stereo unspecified): the result in experiment [1], in experiment [2], in experiment [3], in experiment [15], in experiment [5] and in experiment [7] was inactive. Also, the outcome in experiment [17], in experiment [8], in experiment [18], in experiment [9], in experiment [19] and in [10] was inactive. In addition, the result in experiment [11], in [12], in [13] and in [14] was inactive. The AC50 is 78.9 µM (active) in experiment [16] and 72.2 µM (active) in [6].

For the molecule `CCCCSP(=O)(SCCCC)SCCCC`, the outcome in [1], in experiment [2], in experiment [3], in [15], in experiment [7] and in experiment [17] was inactive. In addition, the call in experiment [18], in [9] and in [11] was inactive. Further, the half-maximal activity concentration (AC50) in [5] is 29.5 µM (active); in experiment [6], 30.5 µM (active); in experiment [10], 28.1 µM (active); in [12], 26 µM (active); in [13], 16.7 µM (active); in [14], 27.7 µM (active).

Turning to `CNc1cnn(-c2cccc(C(F)(F)F)c2)c(=O)c1Cl`, the result in experiment [1], in experiment [2], in experiment [3], in experiment [15], in [16] and in experiment [5] was inactive. Besides, the call in experiment [6], in experiment [7], in experiment [17], in [8], in experiment [9] and in experiment [19] was inactive. Besides, the outcome in experiment [10], in experiment [12] and in [13] was inactive. In experiment [14], the AC50 is 3.97 µM (active).

In the case of `CCOC(=O)CC(SP(=O)(OC)OC)C(=O)OCC` (stereo unspecified), the outcome in experiment [1], in experiment [2], in experiment [3], in experiment [15], in [5] and in [17] was inactive. Besides, the result in experiment [18], in experiment [9], in experiment [19], in experiment [10], in [12] and in experiment [13] was inactive. In addition, the result in experiment [14] was inactive. Further, the half-maximal activity concentration (AC50) in experiment [6] is 28.7 µM (active).

For the origin of these results see PubChem BioAssay (EPA / NIEHS).
